The source of these data is ChEMBL document CHEMBL1961873, “Compounds: GSK PKIS; Assays: Nanosyn kinase panel” (2012).

The inhibition is the drop in the measured response relative to a control, in per cent.

For test [1], the target named is Sphingosine kinase 1 (Homo sapiens) (UniProt Q9NYA1). To be noted: at 1 µM.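 Also: mean SPHK1 inhibition value reported from the GSK PKIS kinase panel screen.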
For test [2], the target named is T1, Sphingosine kinase 2 (Homo sapiens) (UniProt Q9NRA0).
T1 sequence (whole entry): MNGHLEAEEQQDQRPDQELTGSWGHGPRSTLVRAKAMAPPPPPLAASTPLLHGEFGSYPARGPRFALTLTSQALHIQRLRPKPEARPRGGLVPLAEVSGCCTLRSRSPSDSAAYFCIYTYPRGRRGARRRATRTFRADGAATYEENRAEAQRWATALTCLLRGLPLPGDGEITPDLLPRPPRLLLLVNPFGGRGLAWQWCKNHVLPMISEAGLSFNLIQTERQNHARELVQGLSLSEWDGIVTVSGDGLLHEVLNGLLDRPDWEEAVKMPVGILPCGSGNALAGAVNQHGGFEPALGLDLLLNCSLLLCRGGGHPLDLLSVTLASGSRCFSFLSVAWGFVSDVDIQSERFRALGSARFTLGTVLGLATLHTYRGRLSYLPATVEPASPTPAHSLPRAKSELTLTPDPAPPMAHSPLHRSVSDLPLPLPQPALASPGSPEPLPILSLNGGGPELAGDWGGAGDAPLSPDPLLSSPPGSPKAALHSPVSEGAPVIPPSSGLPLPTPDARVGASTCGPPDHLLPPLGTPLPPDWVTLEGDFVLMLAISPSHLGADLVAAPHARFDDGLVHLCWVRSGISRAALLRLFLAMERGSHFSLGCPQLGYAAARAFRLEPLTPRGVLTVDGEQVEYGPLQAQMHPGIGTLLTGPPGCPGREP
To be noted: at 0.1 µM.

Test [3] addresses T1, Sphingosine kinase 2 (Homo sapiens). Particulars: at 1 µM.
The target of test [4] is Casein kinase II subunit alpha (Homo sapiens) (UniProt P68400). Particulars: at 0.1 µM.
Chain of Casein kinase II subunit alpha (Homo sapiens) (P68400 whole entry, looked up): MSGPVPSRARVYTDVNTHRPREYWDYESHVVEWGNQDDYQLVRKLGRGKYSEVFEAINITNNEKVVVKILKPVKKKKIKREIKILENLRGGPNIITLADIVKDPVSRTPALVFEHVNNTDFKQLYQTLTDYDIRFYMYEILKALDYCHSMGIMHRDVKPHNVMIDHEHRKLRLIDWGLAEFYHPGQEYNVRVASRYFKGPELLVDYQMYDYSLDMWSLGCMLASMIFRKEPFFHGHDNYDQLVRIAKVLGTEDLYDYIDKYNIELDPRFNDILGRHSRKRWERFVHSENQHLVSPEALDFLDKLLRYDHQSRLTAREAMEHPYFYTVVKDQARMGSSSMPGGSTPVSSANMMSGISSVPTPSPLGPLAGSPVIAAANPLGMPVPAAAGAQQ
Test [5] has the same target. To be noted: at 1 µM.
For test [6], the target named is T2, Inhibitor of nuclear factor kappa-B kinase subunit alpha (Homo sapiens) (UniProt O15111).
T2 sequence (whole entry): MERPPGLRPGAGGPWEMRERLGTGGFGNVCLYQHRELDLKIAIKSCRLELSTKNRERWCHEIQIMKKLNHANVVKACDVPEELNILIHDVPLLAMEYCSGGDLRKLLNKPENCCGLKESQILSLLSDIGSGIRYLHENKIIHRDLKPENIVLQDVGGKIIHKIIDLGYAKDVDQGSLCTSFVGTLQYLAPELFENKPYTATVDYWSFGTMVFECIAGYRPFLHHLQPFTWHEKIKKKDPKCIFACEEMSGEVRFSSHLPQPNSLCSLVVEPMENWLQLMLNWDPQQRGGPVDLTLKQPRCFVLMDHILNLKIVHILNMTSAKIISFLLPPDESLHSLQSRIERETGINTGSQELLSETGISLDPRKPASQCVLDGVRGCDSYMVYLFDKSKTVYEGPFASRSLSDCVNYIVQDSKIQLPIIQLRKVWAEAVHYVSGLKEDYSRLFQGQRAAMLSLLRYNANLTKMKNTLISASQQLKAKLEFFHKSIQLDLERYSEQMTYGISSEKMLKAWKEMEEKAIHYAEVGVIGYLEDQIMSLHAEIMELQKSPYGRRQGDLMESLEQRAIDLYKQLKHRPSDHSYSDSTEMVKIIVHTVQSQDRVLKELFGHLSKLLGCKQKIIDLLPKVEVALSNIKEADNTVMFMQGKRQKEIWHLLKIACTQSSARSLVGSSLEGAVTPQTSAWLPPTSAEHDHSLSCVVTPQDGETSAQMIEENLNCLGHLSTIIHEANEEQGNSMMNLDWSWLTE
Particulars: at 0.1 µM.

For test [7], the target named is T2, Inhibitor of nuclear factor kappa-B kinase subunit alpha (Homo sapiens). To be noted: at 1 µM.
The target of test [8] is T3, Inhibitor of nuclear factor kappa-B kinase subunit beta (Homo sapiens) (UniProt O14920).
T3 sequence (whole entry): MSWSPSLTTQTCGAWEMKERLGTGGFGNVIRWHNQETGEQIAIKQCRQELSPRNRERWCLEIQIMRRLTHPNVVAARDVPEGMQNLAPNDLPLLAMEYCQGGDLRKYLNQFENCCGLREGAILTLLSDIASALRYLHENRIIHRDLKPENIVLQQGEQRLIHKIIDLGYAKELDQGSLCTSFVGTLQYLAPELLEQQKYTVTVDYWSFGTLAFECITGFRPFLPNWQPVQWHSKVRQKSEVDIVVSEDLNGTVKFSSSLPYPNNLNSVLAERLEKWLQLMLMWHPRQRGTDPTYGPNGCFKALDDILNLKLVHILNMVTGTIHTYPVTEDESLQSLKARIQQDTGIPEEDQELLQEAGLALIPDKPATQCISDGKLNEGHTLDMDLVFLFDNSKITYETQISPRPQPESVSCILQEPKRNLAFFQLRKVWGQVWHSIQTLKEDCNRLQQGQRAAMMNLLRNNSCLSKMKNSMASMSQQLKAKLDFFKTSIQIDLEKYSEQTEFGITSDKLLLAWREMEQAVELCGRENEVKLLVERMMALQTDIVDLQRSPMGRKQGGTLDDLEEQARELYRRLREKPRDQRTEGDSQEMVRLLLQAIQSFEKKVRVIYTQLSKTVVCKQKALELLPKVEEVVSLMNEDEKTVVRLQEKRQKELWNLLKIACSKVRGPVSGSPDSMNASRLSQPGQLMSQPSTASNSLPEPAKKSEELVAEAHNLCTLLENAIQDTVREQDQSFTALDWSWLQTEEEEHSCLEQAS
To be noted: at 0.1 µM.

The target of test [9] is T3, Inhibitor of nuclear factor kappa-B kinase subunit beta (Homo sapiens). Particulars: at 1 µM.
In test [10] the target is T4, Inhibitor of nuclear factor kappa-B kinase subunit epsilon (Homo sapiens) (UniProt Q14164).
T4 sequence (whole entry): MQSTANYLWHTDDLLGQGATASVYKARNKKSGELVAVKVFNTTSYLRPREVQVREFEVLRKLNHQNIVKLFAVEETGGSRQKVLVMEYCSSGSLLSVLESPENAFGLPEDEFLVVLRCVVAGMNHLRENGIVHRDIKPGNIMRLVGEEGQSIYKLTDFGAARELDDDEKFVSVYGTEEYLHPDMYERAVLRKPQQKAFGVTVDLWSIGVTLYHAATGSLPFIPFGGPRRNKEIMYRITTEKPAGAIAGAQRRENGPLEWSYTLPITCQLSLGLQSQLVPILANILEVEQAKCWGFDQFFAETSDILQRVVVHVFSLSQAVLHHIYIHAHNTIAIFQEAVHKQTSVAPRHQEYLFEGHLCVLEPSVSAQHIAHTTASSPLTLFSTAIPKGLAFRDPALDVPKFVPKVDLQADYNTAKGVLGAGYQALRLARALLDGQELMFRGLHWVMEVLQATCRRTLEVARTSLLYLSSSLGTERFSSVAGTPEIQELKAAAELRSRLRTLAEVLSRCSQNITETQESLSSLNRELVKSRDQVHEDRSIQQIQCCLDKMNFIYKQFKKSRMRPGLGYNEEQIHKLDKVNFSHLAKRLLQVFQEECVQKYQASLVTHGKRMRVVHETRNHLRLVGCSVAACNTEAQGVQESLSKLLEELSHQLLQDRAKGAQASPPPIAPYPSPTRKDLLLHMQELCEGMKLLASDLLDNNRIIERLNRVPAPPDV
Particulars: at 0.1 µM.

Test [11] addresses T4, Inhibitor of nuclear factor kappa-B kinase subunit epsilon (Homo sapiens). Particulars: at 1 µM.
In test [12] the target is T5, Serine/threonine-protein kinase Nek1 (Homo sapiens) (UniProt Q96PY6).
T5 sequence (whole entry): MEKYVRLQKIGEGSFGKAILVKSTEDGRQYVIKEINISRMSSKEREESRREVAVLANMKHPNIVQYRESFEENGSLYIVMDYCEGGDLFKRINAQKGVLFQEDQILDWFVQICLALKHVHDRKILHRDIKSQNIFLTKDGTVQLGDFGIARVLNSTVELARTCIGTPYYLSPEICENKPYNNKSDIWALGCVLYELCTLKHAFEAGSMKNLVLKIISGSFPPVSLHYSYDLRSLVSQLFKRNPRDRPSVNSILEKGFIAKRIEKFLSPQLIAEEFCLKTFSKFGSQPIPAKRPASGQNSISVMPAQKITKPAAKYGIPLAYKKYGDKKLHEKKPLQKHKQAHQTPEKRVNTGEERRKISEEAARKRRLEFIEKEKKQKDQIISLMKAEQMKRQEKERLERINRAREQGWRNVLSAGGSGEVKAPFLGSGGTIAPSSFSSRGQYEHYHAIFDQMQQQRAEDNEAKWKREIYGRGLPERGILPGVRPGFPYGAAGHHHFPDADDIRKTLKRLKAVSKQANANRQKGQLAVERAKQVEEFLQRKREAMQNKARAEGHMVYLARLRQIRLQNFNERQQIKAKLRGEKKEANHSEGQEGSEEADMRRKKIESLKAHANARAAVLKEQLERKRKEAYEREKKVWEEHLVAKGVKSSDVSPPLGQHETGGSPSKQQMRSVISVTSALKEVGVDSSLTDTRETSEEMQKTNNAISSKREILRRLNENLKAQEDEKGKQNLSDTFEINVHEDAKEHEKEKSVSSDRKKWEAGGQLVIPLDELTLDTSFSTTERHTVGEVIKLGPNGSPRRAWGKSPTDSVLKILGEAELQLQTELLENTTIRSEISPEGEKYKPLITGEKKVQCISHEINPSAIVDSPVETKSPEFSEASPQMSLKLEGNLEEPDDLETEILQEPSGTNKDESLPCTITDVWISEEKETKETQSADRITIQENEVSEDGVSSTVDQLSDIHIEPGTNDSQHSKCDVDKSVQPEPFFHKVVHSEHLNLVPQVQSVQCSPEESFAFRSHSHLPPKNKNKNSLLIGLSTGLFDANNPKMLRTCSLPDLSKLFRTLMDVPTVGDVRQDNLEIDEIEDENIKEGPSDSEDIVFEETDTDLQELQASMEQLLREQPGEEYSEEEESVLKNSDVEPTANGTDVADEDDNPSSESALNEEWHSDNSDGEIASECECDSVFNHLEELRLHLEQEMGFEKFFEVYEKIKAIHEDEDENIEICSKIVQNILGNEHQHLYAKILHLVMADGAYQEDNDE
To be noted: at 0.1 µM.

Test [13] has as its target T5, Serine/threonine-protein kinase Nek1 (Homo sapiens). To be noted: at 1 µM.
For test [14], the target named is T6, Serine/threonine-protein kinase Nek2 (Homo sapiens) (UniProt P51955).
T6 sequence (whole entry): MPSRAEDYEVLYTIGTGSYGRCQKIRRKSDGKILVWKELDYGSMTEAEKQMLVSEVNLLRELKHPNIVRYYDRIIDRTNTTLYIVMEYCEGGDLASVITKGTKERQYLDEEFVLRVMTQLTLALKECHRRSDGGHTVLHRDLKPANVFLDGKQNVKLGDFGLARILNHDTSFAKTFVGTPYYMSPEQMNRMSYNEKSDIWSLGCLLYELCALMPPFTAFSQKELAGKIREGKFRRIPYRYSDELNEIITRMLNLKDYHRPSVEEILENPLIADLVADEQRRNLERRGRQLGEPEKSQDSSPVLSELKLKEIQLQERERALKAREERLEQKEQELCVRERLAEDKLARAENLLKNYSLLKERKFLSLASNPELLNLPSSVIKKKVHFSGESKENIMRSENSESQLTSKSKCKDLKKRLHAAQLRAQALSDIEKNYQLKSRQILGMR
Particulars: at 0.1 µM.

The target of test [15] is T6, Serine/threonine-protein kinase Nek2 (Homo sapiens). Particulars: at 1 µM.
Test [16] has as its target Serine/threonine-protein kinase Nek6 (Homo sapiens) (UniProt Q9HC98). Particulars: at 0.1 µM.
The target is the same in test [17]. To be noted: at 1 µM.
In test [18] the target is Serine/threonine-protein kinase Nek7 (Homo sapiens) (UniProt Q8TDX7). Particulars: at 0.1 µM.
Chain of Serine/threonine-protein kinase Nek7 (Homo sapiens) (Q8TDX7 whole entry, looked up): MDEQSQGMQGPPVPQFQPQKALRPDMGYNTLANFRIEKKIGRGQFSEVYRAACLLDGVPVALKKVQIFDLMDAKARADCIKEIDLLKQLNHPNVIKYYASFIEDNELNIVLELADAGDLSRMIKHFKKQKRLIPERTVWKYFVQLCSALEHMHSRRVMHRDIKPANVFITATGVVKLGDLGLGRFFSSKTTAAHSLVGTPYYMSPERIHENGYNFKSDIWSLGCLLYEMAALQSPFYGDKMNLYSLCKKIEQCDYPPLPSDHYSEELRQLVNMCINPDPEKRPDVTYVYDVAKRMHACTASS
The target is the same in test [19]. To be noted: at 1 µM.
In test [20] the target is T7, Serine/threonine-protein kinase Nek9 (Homo sapiens) (UniProt Q8TD19).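 Also: reported value is the mean percent inhibition of NEK9.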
T7 sequence (whole entry): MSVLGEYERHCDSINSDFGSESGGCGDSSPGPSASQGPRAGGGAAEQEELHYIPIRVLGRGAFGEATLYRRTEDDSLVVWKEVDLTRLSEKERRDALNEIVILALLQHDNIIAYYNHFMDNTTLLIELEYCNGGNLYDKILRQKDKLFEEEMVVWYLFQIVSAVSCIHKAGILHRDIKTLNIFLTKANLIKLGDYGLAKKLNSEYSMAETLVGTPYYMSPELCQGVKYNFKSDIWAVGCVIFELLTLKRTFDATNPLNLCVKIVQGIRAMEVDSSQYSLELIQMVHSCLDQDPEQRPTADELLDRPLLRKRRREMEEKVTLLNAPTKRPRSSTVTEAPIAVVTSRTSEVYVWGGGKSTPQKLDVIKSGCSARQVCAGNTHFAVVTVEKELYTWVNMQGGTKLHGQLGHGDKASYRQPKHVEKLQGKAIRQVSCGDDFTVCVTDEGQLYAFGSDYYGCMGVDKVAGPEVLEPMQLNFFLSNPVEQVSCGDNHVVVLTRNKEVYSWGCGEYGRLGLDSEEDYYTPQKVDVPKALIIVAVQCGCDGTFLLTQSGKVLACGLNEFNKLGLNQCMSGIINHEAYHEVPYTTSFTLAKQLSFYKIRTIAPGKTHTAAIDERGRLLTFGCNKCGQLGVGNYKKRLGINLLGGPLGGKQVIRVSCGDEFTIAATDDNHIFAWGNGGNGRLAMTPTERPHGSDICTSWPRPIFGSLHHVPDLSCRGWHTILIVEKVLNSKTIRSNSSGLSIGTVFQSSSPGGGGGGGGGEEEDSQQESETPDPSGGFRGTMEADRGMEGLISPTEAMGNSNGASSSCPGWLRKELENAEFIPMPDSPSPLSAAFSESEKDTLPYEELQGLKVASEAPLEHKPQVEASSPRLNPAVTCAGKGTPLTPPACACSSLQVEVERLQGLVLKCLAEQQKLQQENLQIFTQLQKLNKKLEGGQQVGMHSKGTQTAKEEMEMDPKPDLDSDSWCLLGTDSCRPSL
Particulars: at 0.1 µM.

Chain of Serine/threonine-protein kinase Nek6 (Homo sapiens) (Q9HC98 whole entry): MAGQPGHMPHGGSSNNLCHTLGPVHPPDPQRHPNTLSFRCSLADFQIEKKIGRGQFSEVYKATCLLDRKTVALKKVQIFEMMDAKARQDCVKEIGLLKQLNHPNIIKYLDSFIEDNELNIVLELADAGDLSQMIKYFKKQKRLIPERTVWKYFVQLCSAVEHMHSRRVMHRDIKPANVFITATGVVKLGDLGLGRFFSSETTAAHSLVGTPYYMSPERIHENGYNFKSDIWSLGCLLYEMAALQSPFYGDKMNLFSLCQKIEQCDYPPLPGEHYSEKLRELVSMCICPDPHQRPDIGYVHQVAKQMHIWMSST
Chain of Sphingosine kinase 1 (Homo sapiens) (Q9NYA1 whole entry): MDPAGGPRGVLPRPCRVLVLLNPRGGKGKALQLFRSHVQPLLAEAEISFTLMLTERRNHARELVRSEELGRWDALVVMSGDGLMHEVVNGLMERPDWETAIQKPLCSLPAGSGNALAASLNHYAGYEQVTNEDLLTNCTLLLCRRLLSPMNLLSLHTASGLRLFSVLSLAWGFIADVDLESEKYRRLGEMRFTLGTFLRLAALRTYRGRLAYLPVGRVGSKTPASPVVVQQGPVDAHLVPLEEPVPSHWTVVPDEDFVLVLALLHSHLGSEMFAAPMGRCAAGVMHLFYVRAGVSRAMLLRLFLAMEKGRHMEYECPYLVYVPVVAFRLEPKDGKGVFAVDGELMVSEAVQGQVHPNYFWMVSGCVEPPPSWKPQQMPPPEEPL

On to `Cc1nnc(-c2ccc(C)c(-c3ccc(C(=O)NCc4ccc(Cl)cc4)cc3)c2)o1`, for which the inhibition in test [1] is -3.95%; in test [2], 0.02%; in test [3], 0.44%; in test [4] it was 2.9%; in test [5] it was 5.39%; in test [6] it was 8.21%. For the same compound, the inhibition was found to be 5.98% in [7]; 6.95% in test [8]; 4.95% in test [9]; 5.66% in test [10]; 5.13% in [11]; 2.48% in test [12]. In addition, the inhibition in test [13] is 4.54%; in test [14], 4.28%; in test [15] it was 3.25%; in test [16], 3.46%; in test [17], 5.29%; in test [18], 5.57%. The inhibition in [19] was 3.78%; in test [20], 6.68%.
